This is part of a sample that, as a whole, favours compounds with a hit. Of some 83,000 tested, about 20% had one in any assay.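 Cell lines were cultured in 96-well plates, exposed to a single compound concentration, and assessed for percent growth 48 hours later.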 A number with no mark means an inactive call. Calls of active or inactive are those of the source. Rule for the calls: active = growth percent below 10; inactive = the rest.
tested on: NCI-H23 lung; experiment: NCI-60 one-dose screen, 48 h (100 = growth as untreated, 0 = no growth, -100 = all killed); settings: 10 µM unless noted

Row | Structure (SMILES) | growth
1 | COc1cc(/C=C\c2cc(OC)c(OC)c(OC)c2)cc(N/C=C\C(=O)c2cc(OC)c(OC)c(OC)c2)c1OC | 29.6%
2 | N#C[S-].[Au+].c1ccc(CN2[CH-]N(Cc3ccccc3)C(c3ccccc3)=C2c2ccccc2)cc1 | 8.69% (active)
3 | O=[N+]([O-])c1ccc(OP(=O)(CCl)N(CCCl)CCCl)cc1 (stereo unspecified) | 108%
4 | O=C1CC2(CC3(Cl)C(Cl)=C(Cl)C2(Cl)C3(Cl)Cl)C(=O)O1 (stereo unspecified) | 96.8%
5 | COc1cc2c(cc1OCCCCCn1c(-c3ccco3)nc3ccccc31)N=C[C@@H]1CCCN1C2=O | -50% (active)
6 | O=C(O)c1ccc([S-])cc1.[Au+].c1ccc(CN2[CH-]N(Cc3ccccc3)C(c3ccccc3)=C2c2ccccc2)cc1 | -64.8% (active)
7 | N#C[Se]Cc1cc(-c2ccccc2)n(-c2ccc(S(N)(=O)=O)cc2)n1 | -18% (active)
8 | COc1cc2c(cc1OCCCCn1c(-c3cccs3)nc3ccccc31)N=C[C@@H]1CCCN1C2=O | -37.9% (active)
9 | COc1ccc(/C=C\c2cc(OC)c(OC)c(OC)c2)cc1OCC(=O)Nc1nc2ccc(F)cc2s1 | 34.4%
10 | O=C(Nc1ccc([N+](=O)[O-])cc1)C(Cl)(Cl)Cl | 96.5%
11 | C[CH2][Sn]([Cl])([Cl])[CH2]C.Oc1ccccc1C=NCCN=Cc1ccccc1O | 103%
12 | C[N+]12CN3CN(CN(C3)C1)C2 | 94.3%
13 | C[C@]12CC[C@@H]3c4ccc(Oc5nc(N6CC6)nc(N6CC6)n5)cc4CC[C@H]3[C@@H]1CCC2=O | 31.6%
14 | c1ccc(COc2ccc3[nH]cc(CCN(Cc4ccccc4)Cc4ccccc4)c3c2)cc1 | 77.5%
15 | [Au+].[N-]=C=O.c1ccc(CN2[CH-]N(Cc3ccccc3)C(c3ccccc3)=C2c2ccccc2)cc1 | 79.5%
16 | CC1=C(CCCNS(C)(=O)=O)C2=C(C)C3(CC3)[C@@](C)(O)C(=O)C2=C1 | -35.1% (active)
17 | C[C@]12CC[C@H]3[C@@H](CC[C@]4(O)C[C@@H](O[C@@H]5O[C@H](CO)[C@@H](O[C@@H]6OC[C@@H](O)[C@H](O)[C@H]6O)[C@H](O)[C@H]5O)CC[C@]34C=O)[C@@]1(O)CC[C@@H]2C1=CC(=O)OC1 | -37.1% (active)
18 | CN1C(=O)N[C@H]2[C@@H]3NC(=O)c4ccc(Br)n4[C@@H]3C[C@]21O | -14.5% (active)
19 | COC1OC(CO)C(O)C(O)[CH]1[Hg][O]C(C)=O (stereo unspecified) | 94.2%

Row | Structure (SMILES) | growth
20 | OCc1ccc2c(c1)OCO2 | 95.8%
21 | Nc1nnnc2nc[nH]c12 | 31%
22 | CC1CCCC(C[N+](C)(C)C)C1=O (stereo unspecified) | 109%
23 | CNC(=O)Oc1cccc(C(F)(F)F)c1 | 108%
24 | COc1cc2c(cc1OCCCn1c(-c3ccccn3)nc3ccccc31)N=C[C@@H]1CCCN1C2=O | 15%
25 | CCCCCCCOC(C(=O)OCCN(CC)CC)(c1ccccc1)c1ccccc1 | 87.7%
26 | CC(=O)OCC1O[C@@H]([S-])C(OC(C)=O)[C@H](OC(C)=O)[C@@H]1OC(C)=O.[Au+].c1ccc(CN2[CH-]N(Cc3ccccc3)C(c3ccccc3)=C2c2ccccc2)cc1 | 28.5%
27 | COc1ccc(C(=O)c2sc3nc4c(cc3c2N)N2CCC4CC2)cc1OC | 92.5%
28 | CC(CC1CCCCC1)NCc1ccccc1 (stereo unspecified) | 85.7%
29 | COc1ccc(/C=C\c2cc(OC)c(OC)c(OC)c2)cc1OCC(=O)Nc1nc2ccc(C(F)(F)F)cc2s1 | 40.1%
30 | O=C1CCC2(O)[C@@H]3Cc4ccc(O)c5c4[C@]2(CCN3Cc2ccoc2)C1O5 (stereo partly specified) | 96.7%
31 | C/C(=C\c1cc(C(F)(F)F)nn1CCNC(=O)OC(C)(C)C)[C@@H]1C[C@@H]2O[C@]2(C)CCC[C@H](C)[C@H](O)[C@@H](C)C(=O)C(C)(C)[C@@H](O)CC(=O)O1 | 59.2%
32 | CC(C)CCC(=O)O[C@H]1CC[C@H]2[C@@H]3CCC4=CC(=O)CC[C@]4(C)[C@H]3CC[C@]12C | 95.2%
33 | ClCCN(CCCl)Cc1ccc(Nc2ccnc3cc(Cl)ccc23)cc1 | 36.6%
34 | COc1cc(NC(C)CCCNC2CN3CCC2CC3)c2ncccc2c1 (stereo unspecified) | 84.5%
35 | C=CCCCN=C=S | 82%
36 | CCN(CC)CCOC(=O)C(OC(C)C)(c1ccccc1)c1ccccc1 | 99.1%
37 | CCC1(C(C)C)C(=O)NC(=S)NC1=O | 117%
38 | CC[C@]12C=CCN3CC[C@]4(C(=C(C(=O)OC)C1)Nc1cc(OC)c(OC(C)=O)cc14)[C@@H]32 | 20.7%

tested on: NCI-H226 lung; experiment: as above; settings: 10 µM unless noted

Row | Structure (SMILES) | growth
39 | COc1cc(/C=C\c2cc(OC)c(OC)c(OC)c2)cc(N/C=C\C(=O)c2cc(OC)c(OC)c(OC)c2)c1OC | 47.2%
40 | N#C[S-].[Au+].c1ccc(CN2[CH-]N(Cc3ccccc3)C(c3ccccc3)=C2c2ccccc2)cc1 | 24.4%
41 | O=[N+]([O-])c1ccc(OP(=O)(CCl)N(CCCl)CCCl)cc1 (stereo unspecified) | 98.9%
42 | O=C1CC2(CC3(Cl)C(Cl)=C(Cl)C2(Cl)C3(Cl)Cl)C(=O)O1 (stereo unspecified) | 110%
43 | COc1cc2c(cc1OCCCCCn1c(-c3ccco3)nc3ccccc31)N=C[C@@H]1CCCN1C2=O | -14.9% (active)
44 | O=C(O)c1ccc([S-])cc1.[Au+].c1ccc(CN2[CH-]N(Cc3ccccc3)C(c3ccccc3)=C2c2ccccc2)cc1 | 3.42% (active)
45 | N#C[Se]Cc1cc(-c2ccccc2)n(-c2ccc(S(N)(=O)=O)cc2)n1 | -29.1% (active)
46 | COc1cc2c(cc1OCCCCn1c(-c3cccs3)nc3ccccc31)N=C[C@@H]1CCCN1C2=O | -34.7% (active)
47 | COc1ccc(/C=C\c2cc(OC)c(OC)c(OC)c2)cc1OCC(=O)Nc1nc2ccc(F)cc2s1 | 42.4%
48 | O=C(Nc1ccc([N+](=O)[O-])cc1)C(Cl)(Cl)Cl | 97.8%
49 | C[CH2][Sn]([Cl])([Cl])[CH2]C.Oc1ccccc1C=NCCN=Cc1ccccc1O | 99.1%
50 | C[N+]12CN3CN(CN(C3)C1)C2 | 103%
51 | C[C@]12CC[C@@H]3c4ccc(Oc5nc(N6CC6)nc(N6CC6)n5)cc4CC[C@H]3[C@@H]1CCC2=O | 48.7%
52 | c1ccc(COc2ccc3[nH]cc(CCN(Cc4ccccc4)Cc4ccccc4)c3c2)cc1 | 73.8%
53 | [Au+].[N-]=C=O.c1ccc(CN2[CH-]N(Cc3ccccc3)C(c3ccccc3)=C2c2ccccc2)cc1 | 107%
54 | CC1=C(CCCNS(C)(=O)=O)C2=C(C)C3(CC3)[C@@](C)(O)C(=O)C2=C1 | -44% (active)
55 | C[C@]12CC[C@H]3[C@@H](CC[C@]4(O)C[C@@H](O[C@@H]5O[C@H](CO)[C@@H](O[C@@H]6OC[C@@H](O)[C@H](O)[C@H]6O)[C@H](O)[C@H]5O)CC[C@]34C=O)[C@@]1(O)CC[C@@H]2C1=CC(=O)OC1 | -2.96% (active)
56 | CN1C(=O)N[C@H]2[C@@H]3NC(=O)c4ccc(Br)n4[C@@H]3C[C@]21O | -17.4% (active)
57 | COC1OC(CO)C(O)C(O)[CH]1[Hg][O]C(C)=O (stereo unspecified) | 100%

Row | Structure (SMILES) | growth
58 | OCc1ccc2c(c1)OCO2 | 94.6%
59 | Nc1nnnc2nc[nH]c12 | -54.1% (active)
60 | CC1CCCC(C[N+](C)(C)C)C1=O (stereo unspecified) | 95.4%
61 | CNC(=O)Oc1cccc(C(F)(F)F)c1 | 90%
62 | COc1cc2c(cc1OCCCn1c(-c3ccccn3)nc3ccccc31)N=C[C@@H]1CCCN1C2=O | -62% (active)
63 | CCCCCCCOC(C(=O)OCCN(CC)CC)(c1ccccc1)c1ccccc1 | 96.4%
64 | CC(=O)OCC1O[C@@H]([S-])C(OC(C)=O)[C@H](OC(C)=O)[C@@H]1OC(C)=O.[Au+].c1ccc(CN2[CH-]N(Cc3ccccc3)C(c3ccccc3)=C2c2ccccc2)cc1 | 72.5%
65 | COc1ccc(C(=O)c2sc3nc4c(cc3c2N)N2CCC4CC2)cc1OC | 65.2%
66 | CC(CC1CCCCC1)NCc1ccccc1 (stereo unspecified) | 101%
67 | COc1ccc(/C=C\c2cc(OC)c(OC)c(OC)c2)cc1OCC(=O)Nc1nc2ccc(C(F)(F)F)cc2s1 | 45.8%
68 | O=C1CCC2(O)[C@@H]3Cc4ccc(O)c5c4[C@]2(CCN3Cc2ccoc2)C1O5 (stereo partly specified) | 89.4%
69 | C/C(=C\c1cc(C(F)(F)F)nn1CCNC(=O)OC(C)(C)C)[C@@H]1C[C@@H]2O[C@]2(C)CCC[C@H](C)[C@H](O)[C@@H](C)C(=O)C(C)(C)[C@@H](O)CC(=O)O1 | 77.4%
70 | CC(C)CCC(=O)O[C@H]1CC[C@H]2[C@@H]3CCC4=CC(=O)CC[C@]4(C)[C@H]3CC[C@]12C | 97.5%
71 | ClCCN(CCCl)Cc1ccc(Nc2ccnc3cc(Cl)ccc23)cc1 | 70.2%
72 | COc1cc(NC(C)CCCNC2CN3CCC2CC3)c2ncccc2c1 (stereo unspecified) | 87.4%
73 | C=CCCCN=C=S | 94.9%
74 | CCN(CC)CCOC(=O)C(OC(C)C)(c1ccccc1)c1ccccc1 | 100%
75 | CCC1(C(C)C)C(=O)NC(=S)NC1=O | 90.5%
76 | CC[C@]12C=CCN3CC[C@]4(C(=C(C(=O)OC)C1)Nc1cc(OC)c(OC(C)=O)cc14)[C@@H]32 | 34.4%
